V-ATPase pHluor – regulators of yeast V-ATPase proton transport. 350,000 tested, 0.37% active. response, % at 10 µM. S. cerevisiae, pHLuorin cytosolic pH fluorescence; in the data active = response mostly above about 7.3%, no sharp cut-off; inactive = mostly below about 5.4%; note: actives read high
Rtt109 Vps75 – C. albicans Rtt109 histone acetyltransferase inhibition; purified Rtt109/Vps75, ThioGlo CoA-SH fluorescence, 4 h; inhibition, % at 34.9 µM; 330,000 tested, 0.16% active; Q5AAJ8;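 active = inhibition of at least 50% in every replicate; inconclusive = best replicate reaches 50% inhibition but some replicates fall short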
Target sequence (Q5AAJ8 whole entry, looked up): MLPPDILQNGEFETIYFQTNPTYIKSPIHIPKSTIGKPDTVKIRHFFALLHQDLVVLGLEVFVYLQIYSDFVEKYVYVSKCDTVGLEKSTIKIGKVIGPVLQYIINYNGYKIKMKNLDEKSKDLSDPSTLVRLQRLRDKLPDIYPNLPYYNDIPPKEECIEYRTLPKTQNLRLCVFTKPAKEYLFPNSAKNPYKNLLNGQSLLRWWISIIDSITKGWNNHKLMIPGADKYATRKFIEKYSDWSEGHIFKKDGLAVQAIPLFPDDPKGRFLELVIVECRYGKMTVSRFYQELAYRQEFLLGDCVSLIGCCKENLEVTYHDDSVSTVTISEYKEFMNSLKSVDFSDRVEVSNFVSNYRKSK
HDAC3 inh – blocks human histone deacetylase 3. 320,000 tested, 0.15% active. AID 2718. recombinant HDAC3, fluorogenic peptide/trypsin coupled, fluorescence. inhibition, % at 8.3 µM. O15379; in the data active = inhibition above about 26%, passing the limit was not always enough; inconclusive = no clear call, values can overlap the other calls
MIN6 prolif – induces beta-cell replication in MIN6 cells | MIN6 cells proliferation, ATPlite luminescence, 48 h; cells starved in 0.2% serum; 100% = growth in 10% serum | proliferation, % at 10 µM | 330,000 tested, 0.29% active;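 active = compounds whose signal lies at least 3.5 SD above the mean of all wells on their plate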;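 note: 0% = DMSO-treated cells in low-serum medium and 100% = 10% serum control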
DAGLB inhibitor – blocks human DAGLB lipase activity; Q8NCG7; 340,000 tested, 0.059% active; inhibition, % at 5.17 µM; HEK293T DAGLB membrane lysate, EnzChek fluorogenic substrate; in the data active = inhibition above about 34%;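 note: 0% = enzyme with vehicle and 100% = wells lacking enzyme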
Active calls of the source: *. Rows were chosen to be rich in hits. Some 0.96% of all compounds tested hit in one or more screens of this group.

For CCOC(=O)C1CCN(c2cc(=O)n(-c3ccc(OC)cc3)c(=O)[nH]2)CC1 the results were V-ATPase pHluor -3.0, Rtt109 Vps75 4.3, HDAC3 inh -5.9, MIN6 prolif 0.0 and DAGLB inhibitor 0.6.
O=C(Cc1ccc(F)cc1)Nc1cccc2cccnc12 was read as V-ATPase pHluor -7.5, Rtt109 Vps75 63.0*, HDAC3 inh 2.1, MIN6 prolif -0.9 and DAGLB inhibitor -2.3.
`CSCCC(NC(=O)C1CC1)c1nc2ccccc2[nH]1` (stereo not given) gave V-ATPase pHluor -0.3, Rtt109 Vps75 5.3, HDAC3 inh -1.4, MIN6 prolif -0.4 and DAGLB inhibitor -0.8.
`Cc1ccc(NC(=O)COC(=O)CN2C(=O)NC3(CCCC3)C2=O)cc1S(=O)(=O)N(C)C` gave V-ATPase pHluor -1.8, Rtt109 Vps75 -6.3, HDAC3 inh -2.0, MIN6 prolif -1.1 and DAGLB inhibitor 1.3.
`CCCOC(=O)c1ccc(OC(=O)c2ccco2)cc1` gave V-ATPase pHluor -1.4, Rtt109 Vps75 3.8, HDAC3 inh 32.9*, MIN6 prolif -2.4 and DAGLB inhibitor -0.4.
Screening COc1cc(CC(=O)OCC(=O)NC2CC2)cc(OC)c1OC returned V-ATPase pHluor 2.2, Rtt109 Vps75 -5.7, HDAC3 inh -1.2, MIN6 prolif -0.4 and DAGLB inhibitor 0.4.
Screening COc1cccc(C2Nc3ccccc3NC3=C2C(=O)CC(C)(C)C3)c1OC (stereo not given) returned V-ATPase pHluor -1.5, Rtt109 Vps75 0.5, HDAC3 inh 5.3, MIN6 prolif -0.4 and DAGLB inhibitor -0.8.
`O=C(c1ccccn1)C1CCCN(Cc2cn[nH]c2-c2cc3ccccc3o2)C1` (stereo not given) gave V-ATPase pHluor 16.1*, Rtt109 Vps75 11.7, HDAC3 inh 5.5, MIN6 prolif -1.0 and DAGLB inhibitor 1.0.
Screening COc1cccc(-c2noc(CCCC(=O)Nc3ccc(C(N)=O)cc3)n2)c1 returned V-ATPase pHluor 17.3*, Rtt109 Vps75 -7.5, HDAC3 inh 0.3, MIN6 prolif 1.5 and DAGLB inhibitor 0.0.
For COc1ccc(C)cc1NC(=O)C(OC(=O)CNC(=O)c1ccc(Oc2ccccc2)cc1)c1ccccc1 (stereo not given) the results were V-ATPase pHluor -2.2, Rtt109 Vps75 -1.6, HDAC3 inh 1.8, MIN6 prolif -4.9 and DAGLB inhibitor -3.3.
For COc1ccc(C2=Nn3c(nnc3-c3cccnc3)SC2)cc1 the results were V-ATPase pHluor -2.6, Rtt109 Vps75 -2.6 and DAGLB inhibitor -1.4.
`COC(=O)C(Nc1nccs1)(OC)C(F)(F)F` (stereo not given) gave V-ATPase pHluor 17.4*, Rtt109 Vps75 -8.3, HDAC3 inh -9.6, MIN6 prolif 0.1 and DAGLB inhibitor 2.0.
For CCc1ccc(OCC(=O)Nc2ccncc2)cc1 the results were V-ATPase pHluor -4.5, Rtt109 Vps75 1.8, HDAC3 inh 2.3, MIN6 prolif -1.1 and DAGLB inhibitor 1.9.
For CN(C1=C(N2CCCCC2)C(=O)c2ccccc2C1=O)c1ccccc1 the results were Rtt109 Vps75 6.6, HDAC3 inh 4.7, MIN6 prolif -4.4 and DAGLB inhibitor 37.9*.
`CCOC(=O)C1CCCN(c2cc(=O)n(C3CCCCC3)c(=O)[nH]2)C1` (stereo not given) gave V-ATPase pHluor -0.6, Rtt109 Vps75 58.6*, HDAC3 inh 2.5, MIN6 prolif -1.8 and DAGLB inhibitor -0.7.
`COCCCNC(=O)Cn1c(=O)oc2cc(S(=O)(=O)N3CC(C)CC(C)C3)ccc21` (stereo not given) gave V-ATPase pHluor 20.4*, Rtt109 Vps75 -3.2, HDAC3 inh -26.0, MIN6 prolif -1.3 and DAGLB inhibitor 2.6.
`CC(C)C(NC(=O)c1ccccc1Cl)C(=O)OCc1nc2scc(-c3ccccc3Cl)c2c(=O)[nH]1` (stereo not given) gave V-ATPase pHluor 0.7, Rtt109 Vps75 1.9, HDAC3 inh -1.6, MIN6 prolif -4.5 and DAGLB inhibitor 1.7.
`CCCCCCCCCC[N+](C)(C)CC/C=C1/c2ccccc2Sc2ccc(Cl)cc21` gave V-ATPase pHluor 1.6, Rtt109 Vps75 4.5, HDAC3 inh 34.6*, MIN6 prolif -5.3 and DAGLB inhibitor 5.0.
`CC(C)c1ccc(N(C(=O)c2ccco2)C(C(=O)NC2CCCC2)c2ccncc2)cc1` (stereo not given) gave V-ATPase pHluor 13.7*, Rtt109 Vps75 23.4, HDAC3 inh 9.0, MIN6 prolif 0.0 and DAGLB inhibitor -3.5.
Screening Cc1c([N+](=O)[O-])c([N+](=O)[O-])nn1CC(=O)N1CCCCC1 returned V-ATPase pHluor 3.9, Rtt109 Vps75 4.0, HDAC3 inh 1.9, MIN6 prolif -0.6 and DAGLB inhibitor 1.2.
For CC1CCN(C(=O)C2CCN(S(=O)(=O)c3cnc[nH]3)CC2)CC1 the results were V-ATPase pHluor -1.3, Rtt109 Vps75 0.8, HDAC3 inh -3.8, MIN6 prolif 0.4 and DAGLB inhibitor -2.5.
Cc1cccc(OCC(O)Cn2ccnc2C)c1 (stereo not given) was read as V-ATPase pHluor 13.2*, Rtt109 Vps75 12.0, HDAC3 inh 0.4, MIN6 prolif -3.8 and DAGLB inhibitor -1.4.
`COc1ccc(OCC(O)CN(CC(O)COc2ccc(OC)cc2)c2cccc(O)c2)cc1` (stereo not given) gave V-ATPase pHluor 0.0, Rtt109 Vps75 1.3, HDAC3 inh 3.8, MIN6 prolif -0.4 and DAGLB inhibitor -0.7.
`CCCCCCN1CC(O)=C(c2nc3ccccc3[nH]2)C1=N` gave V-ATPase pHluor 13.2*, Rtt109 Vps75 16.6, HDAC3 inh 2.7, MIN6 prolif 0.0 and DAGLB inhibitor -0.1.
For CCOC(=O)c1c(-c2cccs2)csc1NC(=O)CSc1ncn[nH]1 the results were V-ATPase pHluor -3.0, Rtt109 Vps75 -2.9, HDAC3 inh 0.0, MIN6 prolif -3.6 and DAGLB inhibitor -1.9.
`Cc1c(Cl)cccc1N=Cc1ccc([N+](=O)[O-])s1` gave V-ATPase pHluor 20.3*, Rtt109 Vps75 12.0, HDAC3 inh 2.4, MIN6 prolif -6.4 and DAGLB inhibitor -2.5.
`O=C(NCc1ccco1)c1cccs1` gave V-ATPase pHluor -2.5, Rtt109 Vps75 -3.8, HDAC3 inh -3.2, MIN6 prolif -1.3 and DAGLB inhibitor -0.9.
Screening Cc1cc(C)c(S(=O)(=O)/N=C2/C=C(Sc3ncn[nH]3)C(=O)c3ccccc32)cc1C returned V-ATPase pHluor -2.1, Rtt109 Vps75 0.6, HDAC3 inh 40.3* and DAGLB inhibitor 0.6.
O=C(Nc1ccccc1O)c1ccc(NS(=O)(=O)c2cccc3cccnc23)cc1 was read as V-ATPase pHluor -0.7, Rtt109 Vps75 3.5, HDAC3 inh 102.7*, MIN6 prolif -6.0 and DAGLB inhibitor 2.2.
Screening CCOc1ccccc1C(=O)N/N=C/c1coc2ccc(Cl)cc2c1=O returned V-ATPase pHluor -2.8, Rtt109 Vps75 0.7, HDAC3 inh 32.3*, MIN6 prolif -7.3 and DAGLB inhibitor 0.6.
For Cc1ccc(CN2CCN(CC(=O)NCc3ccccc3)CC2)cc1 the results were V-ATPase pHluor 2.0, Rtt109 Vps75 53.2*, HDAC3 inh -0.3, MIN6 prolif -2.1 and DAGLB inhibitor 0.1.

Compound activity (PubChem)
